# Bioassay records from PubChem.
# Most compounds without a hit are left out; they make up all but 3.4% or so of the library.
# AI-2 QS mod – Vibrio harveyi AI-2 quorum sensing modulation. Vibrio harveyi JMH597 AI-2 luminescence/OD600 ratio, 9 h; active compounds read low; strain lacks LuxN and CqsS sensors; 0 = neutral-control median. activity change, % at 7.5 µM. 300,000 compounds, 0.4% hits. AID 2094; in the data active = activity change below about -75%, passing the limit was not always enough;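 also: luminescence divided by OD600 gain over 9 h not by final OD600 alone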
# HSP90 refold inh – blocks HSP90-mediated luciferase refolding in reticulocyte lysate | Rabbit reticulocyte lysate, luciferase refolding luminescence, 3 h | 290,000 compounds, 0.91% hits | inhibition, % at 5.6 µM;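 active = inhibition above the screen-wide mean plus 3 SD, computed separately per campaign, cut at about 16% in these data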;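 also: 0% = DMSO wells and 100% = 60 µM geldanamycin wells; inhibitors lower the luminescence because luciferase stays unfolded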
# SMARCA2 activ – SMARCA2 function activation, primary screen | AID 652017 | 370,000 compounds, 1% hits | activation, % at 9.1 µM | MG213 cells, MMTV-luciferase reporter, dexamethasone, overnight; in the data active = activation above about 7.8%;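 also: 0% = vehicle wells and 100% = reference activator wells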
# GAA850 FXN act – frataxin GAA850 promoter activation. HEK293 lucGAA850 FXN promoter luciferase reporter, 24 h; percent of 10 µM SAHA response. activation, % at 6 µM. 360,000 compounds, 0.56% hits;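 active = activation above the average of all compounds screened plus 3 SD, cutoff fixed separately per campaign, cut at about 7.5% in these data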;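 also: 0% = DMSO wells and 100% = 10 µM SAHA wells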
# PG9 binder – binds the HIV-1 gp120 antibody PG9; TR-FRET gp120-PG9 antibody binding; inhibition, % at 6.7 µM; 360,000 compounds, 0.43% hits; in the data active = inhibition above about 8.5%
# HSF1 inh – HSF1 inhibition; NIH3T3-HGL HSE-luciferase, MG132-induced, luminescence 8 h; active compounds read low; activity change, negative = inhibition, % at 7.5 µM (by protocol); AID 2098; 300,000 compounds, 0.77% hits;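 active = more than half of replicate wells show activity change below -50%, luminescence cut by over half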;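 also: luciferase reports HSF-1 transcriptional activity via heat shock element; 0% = median of DMSO wells and -100% = zero luminescence signal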
# GAA30 FXN cntr – GAA30 FXN promoter activation counter-screen. shares compounds with GAA850 FXN act. HEK293 lucGAA30 FXN promoter luciferase, 24 h; DMSO = 0%, 5 µM ipriflavone = 100%. activation, % at 6 µM. 1,900 compounds, 66% hits. AID 588350;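 active = mean activation above the mean of solvent-only control wells plus 3 SD, cut at about 22% in these data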;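 also: counterscreen of GAA850 promoter hits where activity marks nonselective or luminescence artifacts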
# GAA850 confirm – GAA850 FXN promoter activation confirmation | shares compounds with GAA850 FXN act | activation, % at 6 µM | AID 588351 | HEK293 lucGAA850 FXN promoter luciferase reporter, 24 h; 100% = activation by SAHA | 1,900 compounds, 86% hits;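 active = mean activation above a set limit taken from the primary screen, cut at about 8% in these data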;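 also: 0% = DMSO wells and 100% = 10 µM SAHA wells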
# Active calls of the source: *; ? = inconclusive; . = not tested or not shown.
SMILES,AI-2 QS mod,HSP90 refold inh,SMARCA2 activ,GAA850 FXN act,PG9 binder,HSF1 inh,GAA30 FXN cntr,GAA850 confirm
COc1ccc(-c2nnc(SCC(=O)NN=C(C)c3cccc4ccccc34)n2-c2ccccc2)cc1,.,.,-3.0,.,.,.,.,.
O=C(OCC(=O)N1CCN(C(=O)c2ccco2)CC1)c1cccc(F)c1,.,.,2.3,0.5,-0.5,.,.,.
C(=N\Nc1ccccn1)/c1c[nH]c2ccccc12,13.9,-0.5,6.8,7.7*,-5.2,176.8,75.8*,36.5*
CCOC(=O)[C@@]12CCC3=C1N(CCC3)C(=O)[C@H](CC(=O)NCCCN1CCCC1=O)C2,.,.,-0.3,.,.,.,.,.
Cc1ccc(F)c(S(=O)(=O)NC(=O)C2(C)CCN2C(=O)Cc2ccc(-c3ccccc3)cc2)c1 (stereo not drawn),.,.,-1.7,1.0,0.2,.,.,.
COc1ccc2[nH]c3c(c2c1)CCN[C@]31C(=O)N(Cc2cn(Cc3ccccc3)nn2)c2ccccc21,.,.,-3.3,.,.,.,.,.
CC1=C([N+](=O)[O-])C(c2cccc(Br)c2)C2=C(N1)c1ccccc1C2=O (stereo not drawn),12.2,0.2,1.7,15.0*,-0.3,-11.4,-13.3,34.6*
Cc1ccc(N2C(=O)N3[C@H](c4cccc(C)c4)[C@@H]4C(=O)N(Cc5ccccc5)C(=O)[C@@H]4[C@]3(C)C2=O)cc1,10.4,.,-0.1,7.6*,-4.9,9.3,17.7,8.5*
CC1Cc2ccccc2N1C(=O)COc1ccc2c(c1)OCO2 (stereo not drawn),16.9,1.3,0.4,8.0*,-2.6,6.5,78.6*,23.5*
CC(=O)Nc1ccc2c(c1)Cc1cc(N3C(=O)C=CC3=O)ccc1-2,.,.,5.3,11.0*,-0.8,.,-84.8,-5.6
COc1cc(OC)nc(Nc2nc(C(N)COCc3ccccc3)cs2)n1 (stereo not drawn),.,.,-4.7,7.6*,0.8,.,22.6*,14.2*
CCOc1cc(-c2nc3ccccc3s2)ccc1O,14.2,-0.9,6.0,9.4*,0.2,-2.3,98.7*,28.7*
CCN1C(=O)[C@H]2[C@@H](c3ccc(C)cc3)N3C(=O)N(c4cccc(Cl)c4)C(=O)[C@@]3(CC)[C@H]2C1=O,4.4,.,0.5,8.2*,0.3,4.4,9.1,7.9*
Cc1ccnc2nc(C(=O)Nc3nnc(CC(C)C)s3)nn12,?,1.1,2.2,0.1,-3.1,-2.6,.,.
O=C(/C=C(\Nc1cc(Cl)c(Cl)c(Cl)c1)c1ccccc1)c1ccccc1,.,.,-2.6,.,-2.1,.,.,.
COc1cc(OC)nc(Nc2nc(C(N)CCc3ccccc3)cs2)n1 (stereo not drawn),.,.,-7.3,9.0*,-0.2,.,21.1,17.0*
O=C(Nc1ccccc1C(=O)NC(Cc1ccccc1)C(=O)NC1CCCCC1)c1ccccc1 (stereo not drawn),14.1,-4.0,-2.8,7.7*,2.4,-6.0,14.8,6.0
S=c1[nH]nc(-c2ccco2)n1/N=C/C(Cl)=C/c1ccccc1,57.0,3.4,4.6,8.0*,1.5,142.4,78.3*,32.4*
C=CCSc1nc(N)c2c(C)c(C)sc2n1,9.1,-0.1,3.0,8.2*,-3.0,0.7,54.6*,20.0*
CC(C)C[C@@]12C(=O)N(c3cccc(F)c3)C(=O)N1[C@H](c1ccc(Cl)cc1)[C@@H]1C(=O)N(C3CCCCC3)C(=O)[C@@H]12,20.9,.,-0.6,15.6*,-2.9,-16.4,25.5*,14.2*
CC(C)OP(=O)(c1ccc(N(C)C)cc1)C(Nc1ccccc1)c1ccccc1 (stereo not drawn),18.1,6.9,-3.7,8.0*,-1.1,6.5,12.0,12.7*
O=C(CN1CCN(Cc2ccccc2Cl)CC1)N/N=C\c1ccccc1F,.,.,-2.5,.,.,.,.,.
COCC(=O)Nc1nnc(-c2ccc(C(C)(C)C)cc2)s1,-44.4,5.5,2.4,8.3*,0.9,19.6,124.4*,37.0*
Cc1ccc(-c2cc(-c3nnc(SCC(=O)Nc4nccs4)n3N)[nH]n2)cc1,.,.,2.0,.,.,.,.,.
C=CCN(Cc1ccc(OC)c(OC)c1)C(=O)c1cc2cc(F)ccc2[nH]1,5.1,0.5,-1.0,12.6*,-2.0,-7.1,27.1*,16.1*
SMILES,AI-2 QS mod,HSP90 refold inh,SMARCA2 activ,GAA850 FXN act,PG9 binder,HSF1 inh,GAA30 FXN cntr,GAA850 confirm
C[C@H]1COc2cc(Br)ccc2S(=O)(=O)N1Cc1cn(CC2CCCCC2)nn1,.,.,-2.8,.,.,.,.,.
Cc1c(-c2nc(N)nc(Nc3ccccc3F)n2)oc2ccccc12,54.0,0.1,3.9,13.7*,-0.6,.,112.5*,47.7*
COC(=O)[C@@]1(Sc2ccc(C)cc2)CC(=O)N[C@@H]1c1ccco1,.,.,-3.2,.,0.1,.,.,.
C[C@@H]1CN(c2ccc(N3CCNC[C@@H]3C)cc2C#N)CCN1Cc1ccccc1,.,.,2.8,.,-2.6,.,.,.
CC(C)C[C@@]12C(=O)N(c3cccc(F)c3)C(=O)N1[C@H](c1ccc(F)cc1)[C@@H]1C(=O)N(C3CCCCC3)C(=O)[C@@H]12,25.8,.,-0.1,11.8*,0.7,5.1,18.4,13.6*
CCOC(=O)C[C@@H](C#N)NC(=O)[C@@H]1CCCN1C(=O)[C@@H](NC(=O)c1ccc(N)c(Cl)c1)C(C)(C)C,.,.,-5.7,-4.1,1.4,.,.,.
O=C(NCc1ccccc1)[C@@H]1CCCN1C(=O)[C@H]1CCCN1C(=O)c1ccc(F)cc1F,.,.,0.3,.,0.0,.,.,.
COc1cc2c(cc1OC)-c1cc(NC3CCCCC3)nc(=O)n1CC2,20.9,0.6,1.6,10.3*,1.7,-6.2,21.7,11.2*
CC(=O)Nc1cccc(C)c1,.,.,-5.0,1.1,-1.3,.,.,.
CCCCCCn1c(-c2ccc(Cl)cc2Cl)csc1=Nc1ccccc1,.,.,0.1,.,.,.,.,.
CC[C@@]12C(=O)N(c3ccc(OC)cc3)C(=O)N1[C@H](c1cccc(C)c1)[C@@H]1C(=O)N(Cc3ccccc3)C(=O)[C@@H]12,22.0,2.4,.,3.8,.,1.5,.,.
COc1cc(COCC(O)CN2CCN(CCN3C(=O)c4cccc5cccc(c45)C3=O)CC2)cc(OC)c1OC (stereo not drawn),10.9,-0.3,0.7,-2.6,0.0,88.4,.,.
O=C(NCc1cccnc1)NC1(C(F)(F)F)Oc2ccc(Cl)cc2O1 (stereo not drawn),-0.9,-3.4,.,12.3*,.,-8.0,25.6*,18.4*
